This is an account of results in PubChem BioAssay (EPA / NIEHS).

Records with an inconclusive call do not appear. Active and inactive are the calls of the source. The calls were made as follows, unless noted: active = hit-call score of the fitted dose curve at least 0.9, where 1 is the maximum; inactive = score below 0.9.

The target of test [1] is human Retinoid X Receptor beta (RXRb), RXRB (gene 6257) (UniProt P28702). In words: ATG_RXRb_TRANS: Attagene TRANS-FACTORIAL HepG2 Assay for human Retinoid X Receptor beta (RXRb) (AID 2283013; active = hit-call score of the fitted dose curve at least 0.9, where 1 is the maximum). The method, boiled down: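 Multiplexed TRANS reporter assay in HepG2; 24 h dosing; reporter mRNA by RT-PCR/CE fluorescence; gain-of-signal relative to DMSO.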
Test [2] concerns the target human Thyroid Receptor alpha (THRa1), THRA (gene 7067) (UniProt P10827). Nature of the test: ATG_THRa1_TRANS: Attagene TRANS-FACTORIAL HepG2 Assay for human Thyroid Receptor alpha (THRa1) (AID 2283014; active = hit-call score of the fitted dose curve at least 0.9, where 1 is the maximum). Summed up: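 First, HepG2 cells receive multiple GAL4-UAS reporter units and the chimeric receptor. They are then dosed for 24 h, after which RNA is reverse-transcribed, amplified, labelled, HpaI-cut and sized by capillary electrophoresis; gain relative to DMSO is scored.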

Read-out in test [3]: E-selectin (Homo sapiens) (UniProt P16581)
Nature of the test: BSK_3C_Eselectin: BioMAP Diversity Plus: 3C Assay for Eselectin Biomarker Activity (AID 2283015).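 Also: cell surface E-selectin protein quantified by ELISA 24 h after dosing.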 The following applies: primary human endothelial cells (HUVEC); actives raise or lower the signal. The method, boiled down:
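Human vascular endothelium from umbilical vein is exposed to test chemicals for 24 h. E-selectin levels are read by ELISA and compared with DMSO controls.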

Read-out in test [4]: Interleukin-1 alpha (IL1a), IL1A (gene 3552)
In words: BSK_BE3C_IL1a: BioMAP Diversity Plus: BE3C Assay for Interleukin-1 alpha (IL1a) Biomarker Activity (AID 2283016). The following applies: primary human bronchial epithelial cells; actives raise or lower the signal. The method, boiled down:
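Cultures of primary human bronchial epithelial cells receive test chemical. After 24 h, IL-1a is quantified by ELISA, while parallel wells are fixed in TCA and SRB-stained for total protein. Changes in either direction are fitted relative to DMSO.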

Read-out in test [5]: Monocyte Chemoattractant Protein-1 (MCP1), CCL2 (gene 6347)
Nature of the test: BSK_3C_MCP1: BioMAP Diversity Plus: 3C Assay for Monocyte Chemoattractant Protein-1 (MCP1) Biomarker Activity (AID 2283017). The conditions noted are these: primary human endothelial cells (HUVEC); actives raise or lower the signal. Summed up: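 Endothelial cells from human umbilical vein are dosed with chemical, cultured 24 h, then assayed for MCP-1 by ELISA; both increases and decreases are modelled against DMSO controls.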

Read-out in test [6]: Monocyte Chemoattractant Protein-1 (MCP1), CCL2 (gene 6347)
In words: BSK_4H_MCP1: BioMAP Diversity Plus: 4H Assay for Monocyte Chemoattractant Protein-1 (MCP1) Biomarker Activity (AID 2283018). The conditions noted are these: primary human endothelial cells (HUVEC); actives raise or lower the signal. The method, boiled down: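 Readout: MCP-1 ELISA on compound-treated HUVEC, sampled 24 h post-dosing. Baseline and negative control DMSO; bidirectional fit. Overt toxicity checked alongside by sulforhodamine B protein staining at time of biomarker measurement.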

Read-out in test [7]: Human Leukocyte Antigen - DR isotype (HLADR), HLA-DRA (gene 3122)
In words: BSK_3C_HLADR: BioMAP Diversity Plus: 3C Assay for Human Leukocyte Antigen - DR isotype (HLADR) Biomarker Activity (AID 2283019).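 Also: ELISA of cell-surface HLA-DR on HUVEC 24 h after dosing.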 The following applies: primary human endothelial cells (HUVEC); actives raise or lower the signal. Summed up: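 Endothelial cells from human umbilical vein are treated with test chemical; after 24 h, HLA-DR levels are measured by ELISA. Data are fitted in both directions using DMSO as the baseline.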

Read-out in test [8]: Interleukin-8 (IL8), CXCL8 (gene 3576)
Nature of the test: BSK_3C_IL8: BioMAP Diversity Plus: 3C Assay for Interleukin-8 (IL8) Biomarker Activity (AID 2283020). The conditions noted are these: primary human endothelial cells (HUVEC); actives raise or lower the signal. The method, boiled down: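 Human vascular endothelial cells (umbilical vein) in the 3C system; IL-8 level detected by ELISA at 24 h post-dose, with DMSO as baseline.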

Read-out in test [9]: Monokine induced gamma interferon (MIG), CXCL9 (gene 4283)
Nature of the test: BSK_3C_MIG: BioMAP Diversity Plus: 3C Assay for Monokine induced gamma interferon (MIG) Biomarker Activity (AID 2283021). The conditions noted are these: primary human endothelial cells (HUVEC); actives raise or lower the signal. Summed up:
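After 24 h of treatment, human umbilical vein endothelial cultures (3C system) had their MIG biomarker level determined by ELISA, with DMSO serving as negative control.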

Test [10] is described as follows: BSK_3C_SRB: Viability Assessment in the BioMAP Diversity Plus: 3C Assay (AID 2283023).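 Also: fitted both ways against DMSO so a hit may be signal rise or drop.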 The following applies: primary human endothelial cells (HUVEC). Summed up: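 Cells were dosed with chemical, cultured 24 h, fixed with 10% TCA, stained with 0.1% SRB and read at 560 nm. Human umbilical vein endothelium was used; DMSO served as negative control and baseline.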

Read-out in test [11]: Matrix Metallopeptidase 1 (MMP1), MMP1 (gene 4312)
In words: BSK_BE3C_MMP1: BioMAP Diversity Plus: BE3C Assay for Matrix Metallopeptidase 1 (MMP1) Biomarker Activity (AID 2283024). The following applies: primary human bronchial epithelial cells; actives raise or lower the signal. The method, boiled down:
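Dose cells, wait 24 h, run MMP1 ELISA; cells are human bronchial epithelial primaries. Both increases and decreases relative to DMSO counted.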

Test [12] can be described thus: BSK_3C_Vis: BioMAP Diversity Plus: 3C Assay for Morphology Visualization (AID 2283025).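 Also: fitted both ways so gain or loss versus DMSO counts.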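 As to AC50: light microscopy image of cell morphology used as background control.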 The conditions noted are these: primary human endothelial cells (HUVEC). Summed up: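 Endothelial cells from human umbilical vein were treated with test chemicals for 24 h and inspected by light microscopy for changes in cell conformation.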
The nature of test [13]: BSK_4H_SRB: Viability Assessment in the BioMAP Diversity Plus: 4H Assay (AID 2283027).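 Also: cells exposed to compound for 24 h before staining.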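 As to AC50: curves fitted both ways versus DMSO so AC50 may be loss or gain.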 The following applies: primary human endothelial cells (HUVEC). The method, boiled down: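 Absorbance at 560 nm of SRB-stained total protein served as the viability read-out in confluent primary human umbilical vein endothelium 24 h after chemical treatment. Curves were fitted bidirectionally against DMSO as negative control.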

The nature of test [14]: BSK_BE3C_SRB: Viability Assessment in the BioMAP Diversity Plus: BE3C Assay (AID 2283028). The conditions noted are these: primary human bronchial epithelial cells. The method, boiled down:
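Overt cytotoxicity was assessed as total protein in confluent human primary bronchial epithelial cultures 24 h after chemical addition, using 0.1% sulforhodamine B staining read at 560 nm.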

Read-out in test [15]: Thrombomodulin, THBD (gene 7056)
In words: BSK_3C_Thrombomodulin: BioMAP Diversity Plus: 3C Assay for Thrombomodulin Biomarker Activity (AID 2283029). The following applies: primary human endothelial cells (HUVEC); actives raise or lower the signal. The method, boiled down: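 Thrombomodulin ELISA, human primary HUVEC, 24 h post-dose; data fitted in both directions relative to DMSO.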

Read-out in test [16]: Urokinase-type plasminogen activator receptor (uPAR), PLAUR (gene 5329)
In words: BSK_4H_uPAR: BioMAP Diversity Plus: 4H Assay for Urokinase-type plasminogen activator receptor (uPAR) Biomarker Activity (AID 2283030). The conditions noted are these: primary human endothelial cells (HUVEC); actives raise or lower the signal. The method, boiled down:
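Chemicals are dosed onto human vascular endothelial primary cells (umbilical vein). After 24 h, uPAR is read by ELISA. Gain or loss of signal is fitted relative to DMSO.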

For test [17], the target named is human Vitamin D Receptor (VDR), VDR (gene 7421) (UniProt P11473). Nature of the test: ATG_VDR_TRANS: Attagene TRANS-FACTORIAL HepG2 Assay for human Vitamin D Receptor (VDR) (AID 2283022; active = hit-call score of the fitted dose curve at least 0.9, where 1 is the maximum). Summed up: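 Fluorescence of labelled reporter cDNA fragments, resolved by capillary electrophoresis, gives mRNA induction after 24 h treatment of HepG2 cells carrying transfected Gal4-fusion reporter units. Activity is fitted in the positive direction with DMSO as baseline.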

Read-out in test [18]: Vascular endothelial growth factor receptor 2 (Homo sapiens) (UniProt P35968)
In words: BSK_4H_VEGFRII: BioMAP Diversity Plus: 4H Assay for Vascular endothelial growth factor receptor 2 (VEGFR2) Biomarker Activity (AID 2283031). The conditions noted are these: primary human endothelial cells (HUVEC); actives raise or lower the signal. Summed up:
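VEGFRII levels on human vascular endothelial primary cells were determined by ELISA at 24 hours post-dosing, with gain- or loss-of-signal fitted against DMSO controls.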

Read-out in test [19]: Pselectin, SELP (gene 6403)
Nature of the test: BSK_4H_Pselectin: BioMAP Diversity Plus: 4H Assay for Pselectin Biomarker Activity (AID 2283026). The conditions noted are these: primary human endothelial cells (HUVEC); actives raise or lower the signal. The method, boiled down:
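Human vascular endothelium from umbilical vein; P-selectin measured by ELISA at 24 h post-dose, with cytotoxicity checked by sulforhodamine B total-protein staining in parallel cultures (0.1% SRB after 10% TCA fixation, read at 560 nm).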

human Retinoid X Receptor beta (RXRb), RXRB (gene 6257), sequence (P28702 whole entry, looked up, the tested form may be a part): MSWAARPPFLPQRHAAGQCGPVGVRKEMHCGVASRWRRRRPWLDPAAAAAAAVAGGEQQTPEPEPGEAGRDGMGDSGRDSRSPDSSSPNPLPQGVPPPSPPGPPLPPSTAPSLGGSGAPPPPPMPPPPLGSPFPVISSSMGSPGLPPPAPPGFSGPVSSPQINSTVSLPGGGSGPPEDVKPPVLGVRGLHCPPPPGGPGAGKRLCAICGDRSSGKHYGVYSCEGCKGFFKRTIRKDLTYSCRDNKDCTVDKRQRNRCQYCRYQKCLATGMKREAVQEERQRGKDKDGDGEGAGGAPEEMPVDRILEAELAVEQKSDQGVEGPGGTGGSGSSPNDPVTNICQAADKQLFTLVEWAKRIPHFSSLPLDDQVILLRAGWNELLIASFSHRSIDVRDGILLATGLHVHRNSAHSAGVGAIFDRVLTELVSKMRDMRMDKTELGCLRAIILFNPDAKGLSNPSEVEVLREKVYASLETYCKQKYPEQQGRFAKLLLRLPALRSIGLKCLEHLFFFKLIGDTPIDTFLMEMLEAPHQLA
human Thyroid Receptor alpha (THRa1), THRA (gene 7067), sequence (P10827 whole entry, looked up, the tested form may be a part): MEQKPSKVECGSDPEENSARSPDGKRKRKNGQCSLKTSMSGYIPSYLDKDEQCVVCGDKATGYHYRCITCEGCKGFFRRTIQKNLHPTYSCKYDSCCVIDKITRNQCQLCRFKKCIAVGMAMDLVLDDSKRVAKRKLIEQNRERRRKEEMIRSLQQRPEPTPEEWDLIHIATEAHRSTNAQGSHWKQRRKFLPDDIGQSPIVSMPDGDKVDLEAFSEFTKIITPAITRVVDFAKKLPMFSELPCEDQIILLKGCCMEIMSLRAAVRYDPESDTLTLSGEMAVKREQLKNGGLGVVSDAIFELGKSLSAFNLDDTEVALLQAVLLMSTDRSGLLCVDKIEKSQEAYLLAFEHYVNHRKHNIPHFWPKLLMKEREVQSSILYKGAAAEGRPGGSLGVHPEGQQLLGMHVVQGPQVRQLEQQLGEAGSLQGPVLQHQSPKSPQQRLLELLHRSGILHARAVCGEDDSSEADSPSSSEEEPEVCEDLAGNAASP
E-selectin (Homo sapiens), sequence (P16581 whole entry, looked up): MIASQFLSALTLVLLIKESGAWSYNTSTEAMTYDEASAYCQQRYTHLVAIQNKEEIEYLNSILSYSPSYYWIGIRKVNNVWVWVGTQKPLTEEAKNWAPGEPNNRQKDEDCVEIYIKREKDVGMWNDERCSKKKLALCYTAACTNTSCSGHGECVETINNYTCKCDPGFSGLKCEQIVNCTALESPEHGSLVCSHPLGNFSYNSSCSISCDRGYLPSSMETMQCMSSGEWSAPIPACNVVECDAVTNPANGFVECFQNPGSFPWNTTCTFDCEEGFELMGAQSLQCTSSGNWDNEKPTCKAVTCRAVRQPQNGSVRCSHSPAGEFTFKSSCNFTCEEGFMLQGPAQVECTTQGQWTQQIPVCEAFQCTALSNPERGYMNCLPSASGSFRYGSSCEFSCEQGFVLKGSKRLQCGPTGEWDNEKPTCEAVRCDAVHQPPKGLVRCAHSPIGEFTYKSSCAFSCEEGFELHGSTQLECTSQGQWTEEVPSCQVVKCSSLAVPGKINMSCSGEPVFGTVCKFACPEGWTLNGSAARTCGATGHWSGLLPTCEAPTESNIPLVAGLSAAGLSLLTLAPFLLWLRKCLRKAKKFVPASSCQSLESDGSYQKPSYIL
human Vitamin D Receptor (VDR), VDR (gene 7421), sequence (P11473 whole entry, looked up, the tested form may be a part): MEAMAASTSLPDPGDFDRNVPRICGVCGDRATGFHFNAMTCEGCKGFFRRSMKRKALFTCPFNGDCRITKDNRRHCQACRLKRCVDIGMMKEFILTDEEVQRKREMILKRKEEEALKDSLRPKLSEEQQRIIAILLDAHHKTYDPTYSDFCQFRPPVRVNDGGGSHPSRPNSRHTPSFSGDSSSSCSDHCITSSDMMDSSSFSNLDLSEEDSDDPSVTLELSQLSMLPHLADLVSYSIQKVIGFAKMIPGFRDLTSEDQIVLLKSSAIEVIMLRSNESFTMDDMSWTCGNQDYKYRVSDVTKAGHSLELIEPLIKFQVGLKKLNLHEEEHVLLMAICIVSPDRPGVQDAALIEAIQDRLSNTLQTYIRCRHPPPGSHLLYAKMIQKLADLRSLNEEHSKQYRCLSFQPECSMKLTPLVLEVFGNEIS

For the compound `[O-][Cl+]O`, the result in [1], in test [2], in test [3], in test [4], in test [5] and in [6] was inactive. The outcome in test [7], in test [8], in [9], in [10], in [11] and in test [12] was inactive. Further, the outcome in [13], in test [14], in test [15] and in test [16] was inactive.
For the compound `Clc1ccc(Cl)c(Cl)c1`, the outcome in [3], in test [4], in [5], in test [6], in test [7] and in test [8] was inactive. Also, the result in test [9], in test [17], in test [10], in test [11], in test [12] and in [13] was inactive. The result in test [14], in [15], in [16] and in [18] was inactive.
As usually defined, the AC50 is the midpoint of the concentration-response curve, whichever way the signal moves. `COC(=O)Nc1nc2ccccc2[nH]1`: the call in test [1], in [2], in [3], in [4], in test [5] and in test [6] was inactive. Besides, the outcome in test [7], in [8], in [9], in test [11], in [14] and in test [15] was inactive. The result in test [18] was inactive. For the same compound, the AC50 is 8.51 µM (active) in test [10], 9.8 µM (active) in [12], 14.5 µM (active) in [13] and 8.56 µM (active) in test [16].
With `CCN(CC)N=O`, the compound was classed as inactive in test [2], in [3], in [4], in test [5], in [6] and in [7]. Besides, the result in test [8], in test [9], in [10], in test [11], in test [12] and in test [19] was inactive. Besides, the outcome in test [13], in [14], in [15], in test [16] and in [18] was inactive.
`Clc1ccccc1Cl`: the result in test [3], in [4], in [5], in [6], in test [7] and in test [8] was inactive. In addition, the result in test [9], in test [17], in test [10], in test [11], in [12] and in test [19] was inactive. Further, the outcome in test [13], in [14], in [15], in [16] and in [18] was inactive.
With `CCC(C)c1ccc(O)cc1` (stereo not drawn), in test [1], the half-maximal activity concentration (AC50) was 100 µM (active). In addition, the result in test [3], in [4], in [5], in test [6], in [7] and in test [8] was inactive. In addition, the result in test [9], in test [10], in [11], in test [12], in test [13] and in [14] was inactive. Moreover, the outcome in [15], in [16] and in test [18] was inactive.
Take `C[N+](C)(C)CC1CO1` (stereo not drawn): the call in [2], in [3], in test [4], in test [5], in test [6] and in [7] was inactive. In addition, the outcome in test [8], in [9], in test [10], in test [11], in test [12] and in [13] was inactive. The result in [14], in [15], in test [16] and in test [18] was inactive.
Consider `CC(O)CCO` (stereo not drawn), for which the AC50 in test [1] was 6.17 µM (active). For the same compound, the compound was classed as inactive in [2], in [3], in test [4], in [5], in [6] and in test [7]. Also, the outcome in test [8], in test [9], in test [17], in test [10], in test [11] and in test [12] was inactive. Moreover, the result in test [13], in test [14], in [15], in test [16] and in [18] was inactive.
